# According to PubChem BioAssay (NCI):
# Compounds without any hit were thinned out: in the full panel of roughly 83,000, 20% have a hit.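 Assay: single dose, 48 h. Readout: percent growth (0 = no net growth; negative = cell death). Active: <10.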 Values without a mark were called inactive. Activity calls are given as the source filed them.
# How the values were obtained:
# Test in all cases: NCI-60 one-dose screen, 48 h (100 = growth as untreated, 0 = no growth, -100 = all killed)
# Settings in all cases: 10 µM unless noted
# SR leukemia = test system: SR leukemia
# RPMI-8226 leukemia = test system: RPMI-8226 leukemia
# OVCAR-8 ovarian = test system: OVCAR-8 ovarian
# OVCAR-5 ovarian = test system: OVCAR-5 ovarian
# OVCAR-4 ovarian = test system: OVCAR-4 ovarian
# SK-OV-3 ovarian = test system: SK-OV-3 ovarian
# IGROV1 ovarian = test system: IGROV1 ovarian
# OVCAR-3 ovarian = test system: OVCAR-3 ovarian
# HS 578T breast = test system: HS 578T breast
# NCI/ADR-RES ovarian = test system: NCI/ADR-RES ovarian
Compound,growth (SR leukemia),growth (RPMI-8226 leukemia),growth (OVCAR-8 ovarian),growth (OVCAR-5 ovarian),growth (OVCAR-4 ovarian),growth (SK-OV-3 ovarian),growth (IGROV1 ovarian),growth (OVCAR-3 ovarian),growth (HS 578T breast),growth (NCI/ADR-RES ovarian)
Cc1cn(C)cn1,99.4%,102%,106%,102%,100%,120%,117%,108%,138%,109%
COc1c2c(cc3c1C(=O)N[C@@H]1[C@@H](O)[C@@H](O)[C@H](O)C[C@@H]31)OCCO2,92.1%,102%,100%,105%,105%,98.6%,109%,104%,96.2%,113%
CN(C)c1ccc(/C=N\NC(=O)c2ccc3nc(-c4ccc(Cl)cc4)[nH]c3c2)cc1,20.7%,67.4%,51.3%,89.2%,36.4%,98.3%,40.2%,70.7%,70%,77%
COc1ccc(-c2cn(Cc3cc4ccccc4s3)nn2)cc1OCCN1CCCCC1,1.37% (active),28.5%,83.2%,80.5%,68.2%,93.1%,80.8%,74.6%,51.3%,75.4%
COc1ccc2c(c1)CC[C@@H]1[C@@H]2CC[C@]2(C)C3C(=CC(COC(C)=O)C4C(=O)N(c5ccc(Cl)cc5)C(=O)C43)C[C@@H]12 (stereo not given in full),35.4%,61.8%,107%,78.4%,101%,125%,119%,110%,110%,102%
Fc1cccc(CNc2c3ccccc3nc3ccccc23)c1,19.1%,10.1%,36%,43.8%,30.5%,51.1%,25.6%,67%,63.9%,30.1%
O=C1/C(=C/c2c[nH]c(=O)[nH]c2=O)SC(=S)N1Cc1ccccc1,99.5%,101%,100%,99%,105%,103%,102%,108%,89%,106%
COc1ccc(/C=C/C(c2cc(OC)c(OC)c(OC)c2)n2cncn2)cc1O (stereo not given),5.67% (active),19.9%,16%,86.5%,83.5%,12.7%,50.5%,15.7%,28.5%,10.8%
COc1cc(-c2cc(-c3ccc(Nc4nc(Nc5ccc(Cl)cc5)nc(Nc5ccc(Cl)cc5)n4)cc3)no2)cc(OC)c1OC,15.7%,7.63% (active),76.4%,77.8%,78.8%,90.7%,71%,86%,62.9%,80.4%
CCOC(=O)c1c(C)nc2c(c1N)C(=O)C(=O)N2Cc1ccc(OC)cc1,31%,20.1%,61.6%,97.5%,46.6%,108%,82.5%,18.2%,79.2%,8.45% (active)
COCC(=O)Oc1cc(-c2ccc(C)cc2C)c(OC(=O)COC)c(-c2ccc(C)cc2C)c1,20.6%,34.2%,59.5%,38.1%,50.5%,66.2%,50.1%,51.9%,55%,68.2%
COc1cc(-c2ccc(-c3ccc(C(=N)N)cc3)s2)cc(OC)c1OC,5.38% (active),-22.6% (active),70.7%,83%,54%,77.9%,62.6%,46%,34.7%,95.4%
CCOC(=O)CC[C@H](NC(=O)c1ccc(N(C)Cc2cnc3nc(N)nc(N)c3n2)c2ccccc12)C(=O)OCC,31.8%,23%,23.9%,55.6%,91.1%,50.7%,24.5%,45.4%,58%,39.3%
N#C/C(=C\c1ccc(-c2cccc(Cl)c2)o1)C(=O)Nc1ncc(Cc2ccc(Cl)cc2)s1,29.9%,81.1%,40.4%,47.1%,-45.5% (active),78%,30.5%,11.3%,24.4%,54.6%
O=C(NNc1nc2cc(F)ccc2n2c(CN3CCOCC3)ccc12)c1ccccc1,3.49% (active),10.9%,13.1%,28.9%,-14.9% (active),27.5%,3.07% (active),-8.34% (active),57.9%,5.25% (active)
CN1CCN(Cc2ccc(NC(=O)c3cncc(C#Cc4cnc(N)cc4C#N)c3)cc2C(F)(F)F)CC1,1.8% (active),12.7%,22.6%,15.8%,23.2%,-14.6% (active),1.46% (active),28.4%,-8.07% (active),66.3%
CC1(C)CC[C@]23CC[C@]4(C)[C@H](CC[C@@H]5[C@@]6(C)C/C(=C/O)C(=O)C(C)(C)[C@@H]6CC[C@]54C)[C@H]2[C@H]1OC3,95.1%,100%,104%,107%,111%,110%,106%,121%,111%,104%
OC1CSSC1Cn1cnc2c(Nc3ccc(OCc4cccc(F)c4)c(Cl)c3)ncnc21 (stereo not given),-29.9% (active),-37.5% (active),37.4%,41%,4.03% (active),-8.67% (active),41.4%,-70.2% (active),59.2%,1.93% (active)
COc1cc(-c2nccc3[nH]c(-c4cccc5[nH]ccc45)nc23)cc(OC)c1OC,8.9% (active),-43.6% (active),18.2%,73.8%,47.5%,15.1%,44.6%,16.7%,38.4%,4.71% (active)
Nc1cc(Br)cc2c1[nH]c(=O)c1ccccc12,90.7%,96.1%,86.2%,92.3%,84.2%,105%,114%,94.4%,91.6%,91.7%
C/C(=C(\c1ccc(OCCN2CCCCCC2)cc1)c1ccc(OC(=O)c2ccccc2)cc1)c1ccc(Cl)cc1,-16.1% (active),13.1%,42.6%,68.5%,37.5%,77.1%,46.7%,61.8%,42%,59%
C#CCOc1cccc(Nc2ncnc3cc(NC(=O)CCl)ccc23)c1,-47.7% (active),-43.9% (active),-30.2% (active),-73% (active),-41% (active),-55.8% (active),-64.6% (active),-76.7% (active),-1.12% (active),-21.9% (active)
COc1cc2c(cc1OCCCN1CCN(C(=S)SCCC(C#N)(c3ccccc3)c3ccccc3)CC1)N=C[C@@H]1CCCN1C2=O,-37.6% (active),-19.3% (active),-0.777% (active),-46.2% (active),-19.2% (active),-7.04% (active),-89.4% (active),-89.3% (active),-54.4% (active),22.3%
CN(C)CCCC1(c2ccc(F)cc2)OCc2cc(-c3csc4ccccc34)ccc21 (stereo not given),-8.7% (active),-40.7% (active),-23.2% (active),37%,26.4%,81.9%,-31.1% (active),-58.2% (active),19.3%,37.9%
O=C(/C=C/c1ccccc1Cl)c1cccc(OCCCCOc2cccc(C(=O)/C=C/c3ccccc3Cl)c2)c1,81%,-6.16% (active),99.9%,101%,106%,100%,92.8%,112%,106%,103%
c1cc(OCCN2CCCC2)ccc1CNc1ccc2nc(CCC3CCCCC3)[nH]c2c1,7.84% (active),-8.82% (active),43%,67.5%,56.7%,99.3%,46.3%,49.6%,44.1%,85%
